Measured values as given in PubChem BioAssay (NCI).
This is part of a sample that, as a whole, favours compounds with a hit. Of some 83,000 tested, about 20% had one in any assay.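 Cell lines were cultured in 96-well plates, exposed to a single compound concentration, and assessed for percent growth 48 hours later.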 A number with no mark means an inactive call. The source made the active and inactive calls. How the source made its calls: active means growth percent below 10; inactive means the rest.

system: ACHN renal; assay: NCI-60 one-dose screen, 48 h (100 = growth as untreated, 0 = no growth, -100 = all killed); conditions: 10 µM unless noted

| SMILES | growth |
| --- | --- |
| COc1cc(-c2nn(-c3cccc(NC(=O)Nc4cc(C(F)(F)F)cc(C(F)(F)F)c4)c3)cc2-c2ccncc2)ccc1Cl | 10.5% |
| CCOC(=O)NNC(=S)Nc1ccccc1 | 105% |
| N#Cc1c(-c2ccccc2)nc(SCC(=O)N2CCN(c3ccccc3)CC2)[nH]c1=O | 101% |
| C=C1c2nc3ccccc3n2C=C(c2ccc(Cl)cc2)N1Cc1ccccc1 | 81.4% |
| CCOC(=O)C1=C(C)NC(C)=C(C(=O)OCC)C1(C)C | 106% |
| NNc1cccc(/C=C/c2ccccc2)cc1=O | 37.5% |
| O=C(Nc1ccncc1)C(=O)c1cn(S(=O)(=O)c2ccc(Br)cc2)c2ccccc12 | 58% |
| CCN(CC)c1ccc(CNc2ccnc3ccccc23)cc1 | 75.8% |
| COc1cccc(-c2cc3c(O)cc(C#N)cc3[nH]2)c1 | 87.6% |
| C=C(C)[C@@H]1CC[C@]2(C(=O)N3CCNCC3)CC[C@]3(C)[C@H](CC[C@@H]4[C@@]5(C)C/C(=C/c6ccncc6)C(=O)C(C)(C)[C@@H]5CC[C@]43C)[C@@H]12 | 103% |
| O=[N+]([O-])c1cc(Cl)c2[nH]c3c(Cl)cc([N+](=O)[O-])cc3c2c1 | -10.3% (active) |
| COc1cc(-c2nn(C(=O)NS(=O)(=O)c3ccccc3)cc2-c2ccncc2)ccc1Cl | 80.3% |
| Cn1c(=O)c2[nH]c(C3CC=CCC3)nc2n(C)c1=O (stereo unspecified) | 101% |
| C=C[C@@H]1C[C@H](O)Cc2cc(F)ccc2N1 | 104% |
| O=C(O)Cc1cccc(=O)c(O)c1C(=O)O | 101% |
| O=C(O)COc1ccc(-c2cssc2=S)cc1 | 103% |
| CC(C)CC1NC(C)(C)CO1 (stereo unspecified) | 113% |
| O=C(O)C1CCCCN1c1nc(Cl)nc(Cl)n1 (stereo unspecified) | 113% |
| CCCCN(CCCC)C(=N)c1ccnc2ccccc12 | 109% |
| O=S(=O)(NCCNc1nccc(-c2c(-c3cccc(O)c3)nc3sccn23)n1)c1ccc(F)cc1 | 60.2% |
| COc1cc(-c2nn(-c3cccc(NC(=O)c4cccc(C(F)(F)F)c4)c3)cc2-c2ccncc2)ccc1Cl | 31.6% |
| Cc1ccc(Cc2c(C=O)nc(N)[nH]c2=O)c2ccccc12 | 107% |
| Cn1cnc2c(N3CCN(C(=O)OCc4ccc5c(Cl)cc(Cl)c(O)c5n4)CC3)nc(Cl)nc21 | 48.4% |
| CCOC(=O)c1ccc2c(c1)c1c(C)c3cccnc3c(C)c1n2C | 29.8% |
| Cc1nc2ncccc2nc1Nc1ccc(S(=O)(=O)Nc2ccccn2)cc1 | 95.2% |
| COc1ccc(C2=C(c3cc(OC)c(OC)c(OC)c3)C(=O)CC2)cc1 | 37.8% |
